The values that follow come from PubChem BioAssay (Tox21).

Records with an inconclusive call do not appear. The source made the active and inactive calls. Unless noted, calls come from the whole dose curve; as a rule, active = well fitted curve in the direction sought with a large enough effect in the repeat runs; inconclusive = weak or mixed curves; inactive = no such curve, though single readings can be large; an effect the other way counts as inactive or inconclusive.

Test [1] is described as follows: qHTS assay to identify small molecule agonists of the RXR signaling pathway - cell viability counter screen (AID 1159529).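 Note: HEK 293T cells carrying an RXR-alpha UAS beta-lactamase reporter; series mostly up to about 77 µM; nearly all actives have a fitted effect of over 50% in size.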 The essentials: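 In this parallel viability measure, GeneBLAzer RXR-alpha HEK 293T cells (2% charcoal-stripped FBS) were given a 5 hr preincubation, treated with compounds 16 hr at 37 C, and read by CellTiter-Glo luminescence.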
Test [2] in a line: qHTS assay to identify small molecule antagonists of the retinoid acid receptor (RAR) signaling pathway - cell viability counter screen (AID 1159551). Note: nearly all actives have a fitted effect of over 35% in size. The essentials: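 C3RL4 RARE-luciferase line; cpds + retinol 1 uM final, 6 h, 37 C/5% CO2; CellTiter-Glo ATP luminescence, 30 min RT.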
A short description of test [3]: qHTS assay to identify small molecule antagonists of the estrogen related receptor (ERR) signaling pathway from Tox21 library - cell viability counter screen (AID 1224834). Note: nearly all actives have a fitted effect of over 30% in size. Note: potency is the fitted concentration of half-maximal effect. The essentials: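 Multiplexed viability counter screen in ERR cells: 17.5 h compound exposure at 37 C, CellTiter-Fluor added, 30 min at 37 C/5% CO2, fluorescence read.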
In general terms: qHTS replaces the single test concentration by a dilution series.

The target in test [4] is Luciferin 4-monooxygenase (Photinus pyralis) (UniProt P08659). The test is described as follows: qHTS assay to identify small molecule inhibitors of firefly luciferase (AID 1224835). Note: nearly all actives have a fitted effect of over 25% in size. Note: potency is the fitted concentration of half-maximal effect. The essentials: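 Quantitative HTS format; KM concentrations of both substrates. Purified P. pyralis FLuc activity quantified from luminescence images.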
The nature of test [5]: qHTS assay to identify small molecule agonists of the constitutive androstane receptor (CAR) signaling pathway - cell viability counter screen (AID 1224836). Note: series mostly up to about 92 µM; nearly all actives have a fitted effect of over 45% in size. A digest of the protocol: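 Using CellTiter-Fluor, viability of HepG2 cells harbouring hCAR and CYP2B6-2.2kb was measured following 23 h incubation with a 15-concentration compound series plus PK11195 (0.75 uM final).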

A short description of test [6]: qHTS assay to identify small molecule antagonists of the constitutive androstane receptor (CAR) signaling pathway - cell viability counter screen (AID 1224837). Note: series mostly up to about 92 µM; nearly all actives have a fitted effect of over 45% in size. A digest of the protocol:
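Read-out: CellTiter-Fluor fluorescence after 23 hr at 37 C/5% CO2. Cells: HepG2 double-stable for hCAR and CYP2B6-2.2kb. Compounds tested at 15 concentrations in the presence of CITCO, final concentration 50 nM.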

A short description of test [7]: qHTS assay to identify small molecule antagonists of the estrogen related receptor signaling pathway with the pleiotropic PPARgamma coactivator (PGC) from Tox21 10K library - cell viability counter screen (AID 1224840; active = well fitted cell-killing curve with a large enough effect in the repeat runs, not every such curve was filed as active; note: nearly all actives have a fitted effect of over 40% in size). The essentials: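 Fluorescence read-out of CellTiter-Fluor viability reagent, added after cells had been exposed to compound in DMSO for 17.5 h at 37 C; 30 min development at 37 C/5% CO2. Cells: PGC/ERR line, 2,000/well.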

The target in test [8] is Thyrotropin receptor (Homo sapiens) (UniProt P16473). The test is described as follows: qHTS assay to identify small molecule agonists of the thyroid stimulating hormone receptor (TSHR) signaling pathway (AID 1224843; calls by dose curve; note: nearly all actives have a fitted effect of over 45% in size; note: potency is the fitted concentration of half-maximal effect). The essentials:
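Compounds are titrated over 15 concentrations, in triplicate, onto TSHR-HEK293 cells seeded at 800/well. Plates sit 30 min at room temperature before cAMP-d2 and anti-cAMP cryptate are added; signal is read after a further hour.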

Test [9] in a line: qHTS assay to identify small molecule agonists of the retinoic acid receptor (RAR) signaling pathway (AID 1159553). The essentials: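 RARE-luc C3RL4 cells; overnight attachment 37 C/5% CO2; compound (DMSO) 6 hr; luciferase reagent, 30 min RT; luminescence read-out.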
In test [10] the target is Nuclear receptor subfamily 1 group I member 3 (Homo sapiens) (UniProt Q14994). The test is described as follows: qHTS assay to identify small molecule antagonists of the constitutive androstane receptor (CAR) signaling pathway (AID 1224838).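 Note: HepG2 cells stably expressing hCAR with CYP2B6 luciferase reporter stimulated by CITCO; nearly all actives have a fitted effect of over 40% in size.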 Note: potency is the fitted concentration of half-maximal effect. A digest of the protocol: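 Read-out: ONE-Glo luciferase luminescence after 30 min at room temperature. HepG2-CYP2B6-hCAR double-stable cells, compounds in 15-point titration plus 50 nM CITCO final, 24 h at 37 C/5% CO2.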

Test [11] has the same target. Briefly: qHTS assay to identify small molecule agonists of the constitutive androstane receptor (CAR) signaling pathway (AID 1224839). Note: nearly all actives have a fitted effect of over 15% in size. Note: potency is the fitted concentration of half-maximal effect. The essentials:
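Double-stable HepG2 cells (hCAR, CYP2B6-2.2kb) seeded 4 h before compound addition. Exposure 24 h with 0.75 uM PK11195 final. Luciferase detected by ONE-Glo.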

Test [12] is described as follows: qHTS assay to identify small molecule agonists of the estrogen related receptor signaling pathway with the pleiotropic PPARgamma coactivator (PGC) from Tox21 10K library (AID 1224842). Note: nearly all actives have a fitted effect of over 15% in size. A digest of the protocol:
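PGC/ERR reporter cells (NTP line) were seeded 2,000 per well, rested 6 h at 37 C/5% CO2, then pin-dosed with compounds in DMSO for 18 h at 37 C; luciferase read by One-Glo luminescence after 30 min at room temperature.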

A short description of test [13]: qHTS assay to identify small molecule antagonists of the estrogen related receptor signaling pathway with the pleiotropic PPARgamma coactivator (PGC) from Tox21 10K library (AID 1224841; call rule not given here; note: actives are mostly falling curves and most rising ones were filed inactive; nearly all actives have a fitted effect of over 50% in size; note: potency is the fitted concentration of half-maximal effect). The essentials:
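Luminescence read-out (One-Glo luciferase reagent, 30 min at room temperature) from PGC/ERR cells exposed to DMSO-dissolved test compounds for 18 h at 37 C; cells, 2,000 per well, had been preincubated 6 h before compound transfer.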

The nature of test [14]: qHTS assay to identify small molecule agonists of the estrogen related receptor (ERR) signaling pathway (AID 1224820). The essentials:
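After 6 h plating (2,000 cells/well) and 18 h compound treatment at 37 C, ERR cells were lysed with One-Glo and luminescence read after 30 min at room temperature.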

Test [15] in a line: qHTS assay to identify small molecule antagonists of the retinoic acid receptor (RAR) signaling pathway (AID 1159552; note: nearly all actives have a fitted effect of over 50% in size). A digest of the protocol:
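C3RL4 RARE-luc cells, overnight plating; retinol 1 uM final added right after compound; 6 hr 37 C; luciferase read at 30 min RT.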

Thyrotropin receptor (Homo sapiens), sequence (P16473 whole entry, looked up): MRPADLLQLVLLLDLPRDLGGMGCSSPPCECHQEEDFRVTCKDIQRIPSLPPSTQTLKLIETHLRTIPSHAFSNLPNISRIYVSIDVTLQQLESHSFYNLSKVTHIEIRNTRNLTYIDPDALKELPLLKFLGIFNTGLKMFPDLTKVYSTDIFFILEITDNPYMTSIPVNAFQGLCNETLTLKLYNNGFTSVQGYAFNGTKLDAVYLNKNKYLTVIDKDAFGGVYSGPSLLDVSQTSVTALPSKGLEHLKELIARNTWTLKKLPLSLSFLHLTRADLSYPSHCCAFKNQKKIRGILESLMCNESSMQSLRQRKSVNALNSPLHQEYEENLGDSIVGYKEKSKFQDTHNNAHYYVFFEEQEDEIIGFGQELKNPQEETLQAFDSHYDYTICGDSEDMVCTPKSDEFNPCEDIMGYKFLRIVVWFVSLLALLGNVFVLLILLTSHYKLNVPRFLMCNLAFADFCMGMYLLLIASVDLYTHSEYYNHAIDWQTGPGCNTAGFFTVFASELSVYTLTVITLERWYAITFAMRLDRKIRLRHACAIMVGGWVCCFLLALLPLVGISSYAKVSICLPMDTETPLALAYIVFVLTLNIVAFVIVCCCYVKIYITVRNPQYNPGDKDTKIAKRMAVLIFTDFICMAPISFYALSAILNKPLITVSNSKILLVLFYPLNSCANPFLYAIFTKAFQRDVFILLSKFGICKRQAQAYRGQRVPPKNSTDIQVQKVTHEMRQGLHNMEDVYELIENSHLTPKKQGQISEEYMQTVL
Luciferin 4-monooxygenase (Photinus pyralis), sequence (P08659 whole entry, looked up): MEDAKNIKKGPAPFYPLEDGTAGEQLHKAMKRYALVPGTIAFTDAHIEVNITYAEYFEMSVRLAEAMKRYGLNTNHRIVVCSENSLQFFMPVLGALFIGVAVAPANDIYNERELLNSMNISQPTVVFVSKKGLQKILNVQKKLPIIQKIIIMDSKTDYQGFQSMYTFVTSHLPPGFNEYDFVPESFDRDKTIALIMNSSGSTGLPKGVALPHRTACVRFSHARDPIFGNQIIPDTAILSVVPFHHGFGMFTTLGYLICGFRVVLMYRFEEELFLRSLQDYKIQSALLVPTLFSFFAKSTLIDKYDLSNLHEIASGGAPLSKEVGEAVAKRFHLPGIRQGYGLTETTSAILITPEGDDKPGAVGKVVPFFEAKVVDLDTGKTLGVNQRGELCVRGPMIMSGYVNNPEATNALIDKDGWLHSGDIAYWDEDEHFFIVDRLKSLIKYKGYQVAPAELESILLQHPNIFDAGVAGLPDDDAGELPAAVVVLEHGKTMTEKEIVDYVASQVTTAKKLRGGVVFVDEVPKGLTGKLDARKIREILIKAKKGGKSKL
Nuclear receptor subfamily 1 group I member 3 (Homo sapiens), sequence (Q14994 whole entry, looked up): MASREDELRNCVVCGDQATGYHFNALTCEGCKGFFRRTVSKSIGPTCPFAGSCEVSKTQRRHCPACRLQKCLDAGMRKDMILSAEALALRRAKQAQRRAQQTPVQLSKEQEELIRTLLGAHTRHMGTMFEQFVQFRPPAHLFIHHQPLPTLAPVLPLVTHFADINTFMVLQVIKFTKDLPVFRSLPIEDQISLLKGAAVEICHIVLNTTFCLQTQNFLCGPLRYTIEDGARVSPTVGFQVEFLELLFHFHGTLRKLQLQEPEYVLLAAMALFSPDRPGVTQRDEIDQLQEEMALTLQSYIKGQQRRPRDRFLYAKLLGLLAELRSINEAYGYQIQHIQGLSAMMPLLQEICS

As to `CC(C)=CCCC(C)CC=O` (stereo not given), the Potency result in test [1], in [2], in test [3], in test [4], in [5] and in test [6] was “inactive” throughout. Moreover, the Potency entry in test [7] and in test [8] was “inactive” each time.
Consider `CCN1CCC[C@H]1CNC(=O)c1c(OC)ccc(Br)c1OC`, for which the Potency result in test [1], in [2], in test [9], in test [3], in test [4] and in [5] was “inactive” throughout. Further, the Potency result in test [6] and in [7] was “inactive” throughout.
For `CCN(CC)CCc1nc(-c2ccccc2)no1`, the Potency result in test [1], in [2], in test [3], in test [4], in test [5] and in test [6] was “inactive” in each case. Also, the Potency entry in test [10], in test [7], in [12] and in test [8] was “inactive” in each case. The Potency in [11] was 9.44 µM (active).
As to `CCCC[C@H]1CN(CC2CCOCC2)C(=O)OC12CCN(C1(C)CCN(C(=O)c3c(C)ncnc3C)CC1)CC2`, the Potency entry in [1], in [2], in test [3], in test [4], in test [5] and in [6] was “inactive” throughout. The Potency entry in test [10], in test [11], in [7], in test [13], in [12] and in test [8] was “inactive” each time.
For the molecule `C=CC(=O)OCCOC(=O)CCC(=O)O`, the Potency entry in [1], in [2], in test [3], in [4], in test [5] and in test [6] was “inactive” throughout. Moreover, the Potency result in [10], in [11], in test [7] and in test [13] was “inactive” throughout.
As for `CCc1nn(C2CCCCC2)c2cc(C3(C#N)CCC(C(=O)O)CC3)ccc12` (stereo not given), the Potency result in test [1], in test [2], in test [9], in test [4], in test [10] and in [11] was “inactive” each time. Moreover, the Potency entry in [12] and in [8] was “inactive” each time. Moreover, the Potency in test [3] is 48.6 µM (active).
Regarding `CNS(=O)(=O)Cc1ccc2[nH]cc(CCN(C)C)c2c1`, the Potency result in test [1], in [2], in test [3], in test [4], in [10] and in [11] was “inactive” each time. In test [7], the Potency result is “inactive”.
`CC(=O)SCc1ccco1`: the Potency result in [1], in [2], in [3], in test [4], in [5] and in test [6] was “inactive” in each case. For the same molecule, the Potency entry in [10], in [11], in test [7] and in [8] was “inactive” throughout.
With `O=[N+]([O-])c1cccc(Cl)c1Cl`, the Potency entry in test [1], in test [2], in test [9], in [3], in [5] and in [6] was “inactive” throughout. Also, the Potency entry in test [10], in test [11], in test [7], in [13] and in [8] was “inactive” in each case.
For `O=C1[C@H](CC[C@H](O)c2ccc(F)cc2)[C@@H](c2ccc(O)cc2)N1c1ccc(F)cc1`, the Potency entry in test [1], in test [2], in test [9], in test [4], in test [5] and in test [6] was “inactive” each time. The Potency result in [10], in test [11], in [7], in test [12] and in test [8] was “inactive” in each case. The Potency in test [13] was 26.6 µM (active).
`CC[C@@H]1C[C@H](N(Cc2cc(C(F)(F)F)cc(C(F)(F)F)c2)C(C)=O)c2cc(C(F)(F)F)ccc2N1C(=O)OC(C)C`: the Potency result in test [1], in [2], in [9], in test [3], in test [4] and in test [10] was “inactive” throughout. For the same molecule, the Potency result in test [11] and in test [7] was “inactive” throughout.
Regarding `Cn1c(N)nc2nc[nH]c2c1=O`, the Potency entry in test [1], in test [2], in [9], in test [3], in [4] and in test [5] was “inactive” throughout. Besides, the Potency entry in [6], in test [11], in test [7] and in test [8] was “inactive” throughout. Also, the Potency in [10] is 48 µM (active).
As to `c1ccc(-c2nc[nH]c2-c2ccccc2)cc1`, the Potency entry in [1], in test [2], in [3], in [4], in [5] and in [6] was “inactive” in each case. Besides, the Potency entry in [10], in test [11], in test [7] and in [8] was “inactive” in each case.
As for `O=S(=O)(O)c1ccc(O)c2ncccc12`, the Potency entry in test [1], in test [2], in [3], in test [4], in test [5] and in test [6] was “inactive” in each case. In addition, the Potency result in [10], in test [7] and in [8] was “inactive” each time.
As for `CCOC(=O)CC(C)C`, the Potency result in test [1], in test [2], in test [3], in [4], in test [5] and in [10] was “inactive” in each case. For the same molecule, the Potency entry in test [11] and in test [7] was “inactive” in each case.
As for `CCCCCCCC/C=C\CCCCCCCC(N)=O`, the Potency entry in test [1], in test [2], in [9], in [4], in [5] and in test [6] was “inactive” throughout. Also, the Potency result in test [10], in [11], in test [7], in test [13], in test [12] and in test [8] was “inactive” throughout.
As to `CCCCCC/C=C/C=O`, the Potency result in [1], in test [2], in test [9], in [3], in [4] and in [5] was “inactive” throughout. Further, the Potency entry in test [6], in test [10], in test [11], in test [13] and in test [12] was “inactive” each time.
On to `CC(=O)O[C@H]1C[C@@H]2CC[C@@H]3[C@H](CC[C@@]4(C)[C@H]3C[C@H]([N+]3(C)CCCCC3)[C@@H]4OC(C)=O)[C@@]2(C)C[C@@H]1N1CCCCC1`, for which the Potency result in test [1], in [2], in test [3], in test [4], in test [5] and in test [6] was “inactive” in each case. For the same molecule, the Potency result in test [10], in test [11], in test [7] and in test [8] was “inactive” each time.
For the molecule `CC(=O)N(CC(=O)N(C)C)c1ccccc1`, the Potency entry in test [1], in test [2], in test [3], in test [4], in test [5] and in test [6] was “inactive” in each case. Moreover, the Potency result in test [10], in [11], in test [13], in [12] and in [8] was “inactive” throughout.
`C[Si](C)O[Si](C)(C)O[Si](C)(C)O[Si](C)C`: the Potency entry in [1], in test [2], in test [9], in test [4], in test [5] and in test [6] was “inactive” in each case. The Potency result in test [7] and in test [8] was “inactive” throughout.
Take `COc1ccc([C@@H]2Sc3ccccc3N(CCN(C)C)C(=O)[C@@H]2OC(C)=O)cc1`: the molecule was classed as inactive in test [14].
For the molecule `CC(=O)c1c(C)c([N+](=O)[O-])c(C(C)(C)C)c([N+](=O)[O-])c1C`, the Potency result in test [2], in [9], in test [3], in [4], in test [5] and in test [6] was “inactive” each time. For the same molecule, the Potency result in [10] and in test [7] was “inactive” throughout. Further, in test [8], the Potency was 6.11 µM (active).
On to `C[C@H](CCC(=O)O)[C@H]1CC[C@H]2[C@@H]3[C@H](O)C[C@@H]4C[C@H](O)CC[C@]4(C)[C@H]3CC[C@]12C`, for which the Potency entry in test [2], in [15], in [9], in [5], in test [6] and in [10] was “inactive” each time. Besides, the Potency entry in [13] and in test [8] was “inactive” in each case. For the same molecule, the Potency in test [4] is 79.9 µM (active).
